Screening results: PubChem, several laboratories
APP 5UTR inh – APP translation inhibition; SH-SY5Y APP 5'UTR-luciferase reporter, luminescence; inhibition, % at 2 µM; 0.82% of 190,000 active;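 active = inhibition above a set limit, derived from the sample mean plus 3 SD, cut at about 45% in these data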
KLF5 inhibitor – inhibitors of KLF5 expression. DLD-1 KLF5 promoter-luciferase reporter, luminescence. AID 1700. 0.23% of 290,000 active. inhibition, % at 5 µM;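 active = inhibition above a per-plate limit of that plate's mean compound inhibition plus 3 SD, cut at about 60% in these data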;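 also: higher means less KLF5 promoter-driven luciferase light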
Ba/F3 V617F tox – reduce viability of Ba/F3 cells dependent on JAK2V617F; Ba/F3 EpoR-JAK2V617F viability, ATP luminescence; inhibition, % at 5.6 µM; 1.1% of 220,000 active;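 active = inhibition above the campaign mean plus 3 SD over all tested compounds, cut at about 24% in these data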;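 also: cytokine-independent growth of Ba/F3 cells driven by EpoR plus mutant JAK2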
IEC-6 tox-1 – kills IEC-6 intestinal cells in KLF5 counter-screen; IEC-6 cytotoxicity, luminescence viability; inhibition, % at 5 µM; 0.78% of 290,000 active; AID 1825
BaF3 tox – counter-screen for JAK2V617F inhibitors: parental Ba/F3 viability inhibitors | CellTiter-Glo ATP luminescence | inhibition, % at 5.6 µM | 1.1% of 220,000 active | AID 1486;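 active = inhibition above a per-campaign cutoff, the mean inhibition of all tested compounds plus 3 SD, cut at about 27% in these data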
BaF3 tox 2 – reduces parental Ba/F3 viability, JAK2V617F counter-screen. CellTiter-Glo luminescence; cells kept alive by added IL-3. shares compounds with Ba/F3 V617F tox. 31% of 580 active. inhibition, % at 5.6 µM;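 active = cell growth inhibition above the hit limit set in the earlier mutant JAK2 cell screen, cut at about 27% in these data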
JAK2V617F confrm – confirmation: loss of viability in JAK2V617F-dependent Ba/F3 cells; shares compounds with Ba/F3 V617F tox; Ba/F3 EpoR-JAK2V617F viability, CellTiter-Glo luminescence; inhibition, % at 5.6 µM; 66% of 580 active;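 active = mean inhibition above the hit cutoff derived in the earlier primary screen, cut at about 25% in these data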;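 also: higher means lower luminescence from reduced cell ATP and viability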
KLF5 confirm – KLF5 inhibition, confirmation assay; shares compounds with KLF5 inhibitor; DLD-1 KLF5 promoter firefly luciferase reporter, luminescence; inhibition, % at 4 µM; 79% of 610 active; AID 1834;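 active = inhibition above a set limit taken from the earlier primary screen, cut at about 63% in these data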
IEC-6 tox-2 – counter-screen for KLF5 inhibitors: cytotoxicity in rat IEC-6 cells. 56% of 610 active. IEC-6 rat intestinal cells, viability luminescence. inhibition, % at 4 µM. shares compounds with KLF5 inhibitor; in the data active = inhibition above about 23%;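 also: cells exposed to compounds for 48 hours before viability read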
IEC-6 tox confirm – IEC-6 cytotoxicity, confirmation assay; shares compounds with IEC-6 tox-1; IEC-6 rat intestinal epithelial viability, luminescence; inhibition, % at 5 µM; 63% of 1,900 active
Each line names hits and unclear results; the compound was inactive in the other large screens (follow-up assays come after a bar, where shown). This is a sample that favours compounds with a hit; in the whole collection about 1.8% have one here. Rule as the data show it, unless noted: active = inhibition above about 22%; inactive = the rest.

O=C(c1cc2ccccc2c(=O)o1)N1CCCCCC1	none
COC(=O)/C=C/S(=O)(=O)c1ccc(NC(C)=O)cc1	APP 5UTR inh 83, Ba/F3 V617F tox 26, IEC-6 tox-1 27 | BaF3 tox 2 inactive | JAK2V617F confrm inactive | IEC-6 tox confirm inactive
COc1ccc(OCc2cc(-c3ccc(Cl)cc3)no2)cc1	none
OC(c1cc(C(F)(F)F)nc2c(Cl)cc(Cl)cc12)C1CCCCN1 (stereo not drawn)	none (no result: APP 5UTR inh)
NC(=O)c1cc2c3ccccc3ccn2c1-c1ccccc1	Ba/F3 V617F tox 70, IEC-6 tox-1 38 (no result: APP 5UTR inh) | BaF3 tox 2 63 | JAK2V617F confrm 95 | IEC-6 tox confirm 61
COc1ccc(NC(=O)/C(Cl)=C(/Cl)S(=O)(=O)Cc2ccc(C)cc2)cn1	APP 5UTR inh 86, Ba/F3 V617F tox 33, IEC-6 tox-1 23 | BaF3 tox 2 88 | JAK2V617F confrm 98 | IEC-6 tox confirm 43
CCCCC(=O)N1CCN(c2nc3ccc(Cl)cc3s2)CC1	none (no result: APP 5UTR inh, Ba/F3 V617F tox, BaF3 tox)
COc1ccc(-c2cc3nc(C)n(N)c(=O)c3s2)cc1	KLF5 inhibitor 96, Ba/F3 V617F tox 41 (no result: APP 5UTR inh) | BaF3 tox 2 56 | JAK2V617F confrm 40 | KLF5 confirm 109 | IEC-6 tox-2 36
N#Cc1ncc(-c2ccc3c(c2)OCCOCCOCCOCCOCCO3)nc1C#N	Ba/F3 V617F tox 34, IEC-6 tox-1 32 | BaF3 tox 2 inactive | JAK2V617F confrm 43 | IEC-6 tox confirm inactive
CCN1C/C(=C/c2ccc(OC)c(O)c2)C(=O)/C(=C/c2ccc(OC)c(O)c2)C1	APP 5UTR inh 88, Ba/F3 V617F tox 52, IEC-6 tox-1 32 | BaF3 tox 2 inactive | JAK2V617F confrm 98 | IEC-6 tox confirm 42
Cc1ccc(C)c(N2CCN(C(=O)c3ccc4nsnc4c3)CC2)c1	none (no result: APP 5UTR inh, Ba/F3 V617F tox, BaF3 tox)
O=C(Nc1ccc(Br)cc1F)c1cccnc1	none
Cc1noc(C)c1CSc1nc2ccccc2c(=O)n1-c1ccccc1	Ba/F3 V617F tox 29, IEC-6 tox-1 30 | BaF3 tox 2 33 | JAK2V617F confrm 54 | IEC-6 tox confirm 38
CCc1ccc(/C=N/NC(=O)c2cc(C3CC3)nc3ccccc23)s1	Ba/F3 V617F tox 42, IEC-6 tox-1 34 | BaF3 tox 2 63 | JAK2V617F confrm 95 | IEC-6 tox confirm 54
COc1cc(C)c(C(C)C)cc1S(=O)(=O)n1cnc(C)c1	Ba/F3 V617F tox 63, IEC-6 tox-1 36 | BaF3 tox 2 61 | JAK2V617F confrm 92 | IEC-6 tox confirm 51
Cc1cc2[nH]c3c(c[n+](C)c4ccccc34)c2cc1C	APP 5UTR inh 83, Ba/F3 V617F tox 33, IEC-6 tox-1 65 | BaF3 tox 2 inactive | JAK2V617F confrm 92 | IEC-6 tox confirm 55
COc1ccccc1-c1cc(-c2ccccc2)nc(SCC(=O)O)c1C#N	none (no result: APP 5UTR inh, Ba/F3 V617F tox, BaF3 tox)
Cc1cccc(CS(=O)(=O)Cc2ccc(C(=O)NC3CCCCCC3)o2)c1	none (no result: APP 5UTR inh, Ba/F3 V617F tox, BaF3 tox)
Cc1ccc(S(=O)(=O)NCC2CCC(C(=O)NCc3cccnc3)CC2)cc1 (stereo not drawn)	none
CCCn1c(NCc2ccco2)nc2c1c(=O)n(C)c(=O)n2C	none
CCN(CC)S(=O)(=O)c1ccc(N/N=C/c2ccc(O)cc2O)nc1	APP 5UTR inh 81, KLF5 inhibitor 72, Ba/F3 V617F tox 50 | BaF3 tox 2 83 | JAK2V617F confrm 93 | KLF5 confirm 81 | IEC-6 tox-2 inactive
CC1=Nc2cc(C(=O)O)ccc2Sc2ccc(Br)cc21	none
Nc1nc(CCl)nc(N(c2ccccc2)c2ccccc2)n1	Ba/F3 V617F tox 97, IEC-6 tox-1 90 (no result: APP 5UTR inh) | BaF3 tox 2 inactive | JAK2V617F confrm 99 | IEC-6 tox confirm inactive
COc1ccc(NC(C)=O)cc1CP(=O)(c1ccccc1)c1ccccc1	none (no result: APP 5UTR inh, Ba/F3 V617F tox, BaF3 tox)
C/C(=N\N=C(N)N)c1cc(Cl)ccc1Cl	Ba/F3 V617F tox 44, IEC-6 tox-1 31 | BaF3 tox 2 inactive | JAK2V617F confrm inactive | IEC-6 tox confirm inactive
COc1ccc(CNC(=O)C2CCCN(S(=O)(=O)c3ccc(-n4cnnn4)cc3)C2)cc1 (stereo not drawn)	none (no result: APP 5UTR inh, Ba/F3 V617F tox, BaF3 tox)
Cc1ccccc1C(=O)NC(CC(C)C)C(=O)Nc1ccc(F)c([N+](=O)[O-])c1 (stereo not drawn)	none
Cc1nn2c(NCc3ccccn3)c3c(nc2c1-c1ccccc1)CCC3	Ba/F3 V617F tox 48, IEC-6 tox-1 95 (no result: APP 5UTR inh) | BaF3 tox 2 inactive | JAK2V617F confrm 59 | IEC-6 tox confirm inactive
O=C1N(c2ccccc2)C[C@@H]2C[C@@H](c3cc4ccccc4o3)N3CCC[C@@]123	APP 5UTR inh 95, Ba/F3 V617F tox 101, IEC-6 tox-1 38 | BaF3 tox 2 107 | JAK2V617F confrm 99 | IEC-6 tox confirm 97
CS(=O)(=O)c1nc(-c2ccco2)cc(C(F)(F)F)n1	Ba/F3 V617F tox 42, IEC-6 tox-1 25 | BaF3 tox 2 inactive | JAK2V617F confrm 70 | IEC-6 tox confirm 36
COC(=O)COc1cccc2c(=O)n(CC(=O)N3CCCCC3)ccc12	none (no result: APP 5UTR inh)
CCC(=O)N1CCN(c2ccc(NC(=O)c3ccc([N+](=O)[O-])o3)cc2)CC1	APP 5UTR inh 48, Ba/F3 V617F tox 34, IEC-6 tox-1 97 | BaF3 tox 2 45 | JAK2V617F confrm 95 | IEC-6 tox confirm 51
CCOc1ccccc1/C=N/Nc1ccc(Cl)nn1	none (no result: APP 5UTR inh, Ba/F3 V617F tox, BaF3 tox)
O=C(CCCOc1ccccc1)N1CCN(c2ccccc2)CC1	none
O=C(Cc1ncc(C(F)(F)F)cc1Cl)Nc1ccc(F)cc1	none
COc1cc(/C=C2\SC(=S)N(CCC(=O)Nc3cccc(O)c3)C2=O)cc(OC)c1OC	none (no result: APP 5UTR inh, Ba/F3 V617F tox, BaF3 tox)
COc1ccc(C=C2C(=O)c3ccccc3C2=O)cc1O	none
CC1CN(Cc2ccccc2)c2ccccc2NC1=S (stereo not drawn)	none
O=C(CCl)NCc1cc(-c2ccc(Cl)cc2)no1	Ba/F3 V617F tox 24, IEC-6 tox-1 24 | BaF3 tox 2 inactive | JAK2V617F confrm 75 | IEC-6 tox confirm 31
O=S(=O)(c1cccs1)N1CCN(c2ccc(O)cc2)CC1	Ba/F3 V617F tox 66, IEC-6 tox-1 24 (no result: APP 5UTR inh) | BaF3 tox 2 inactive | JAK2V617F confrm 60 | IEC-6 tox confirm inactive
O=C(NC1CCCc2ccccc21)c1n[nH]c(=O)c2ccccc12 (stereo not drawn)	Ba/F3 V617F tox 24, IEC-6 tox-1 23 | BaF3 tox 2 inactive | JAK2V617F confrm 42 | IEC-6 tox confirm 34
C#CC[N+]1(CC#Cc2ccc(C#CC[N+]3(CC#C)CCOCC3)cc2)CCOCC1	none
Cc1ccc(C(=O)N/N=C\C=C\c2ccc(Br)cc2)cn1	none
CCN(CC)C(=O)CN1C(=O)COCC1=O	none
